Assay results published in PubChem BioAssay.
Several values for one entry are separate records, joined by “and”; a condition that tells them apart may be missing. Equal values may be shown once. Results filed as inconclusive are left out. For part of these data: Measured potencies and affinities stand elsewhere. A structure can be active in one record and inactive in another. Activity calls are given as the source filed them. Unless noted, no rule for the calls is given here.

Columns and labels:
[1] = target: Calcium-dependent protein kinase 1 (Plasmodium falciparum (isolate 3D7)) (UniProt P62344); experiment: PfCDPK1 kinase inhibitors, biochemical, TCAMS library (AID 1159585; cut-off not given, nearly all actives have IC50 up to about 0.98 µM;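 also: inhibitors leave more ATP so luminescence rises with inhibition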); details: recombinant PfCDPK1, Kinase-Glo ATP depletion luminescence
Chain of Calcium-dependent protein kinase 1 (Plasmodium falciparum (isolate 3D7)) (P62344 whole entry, looked up): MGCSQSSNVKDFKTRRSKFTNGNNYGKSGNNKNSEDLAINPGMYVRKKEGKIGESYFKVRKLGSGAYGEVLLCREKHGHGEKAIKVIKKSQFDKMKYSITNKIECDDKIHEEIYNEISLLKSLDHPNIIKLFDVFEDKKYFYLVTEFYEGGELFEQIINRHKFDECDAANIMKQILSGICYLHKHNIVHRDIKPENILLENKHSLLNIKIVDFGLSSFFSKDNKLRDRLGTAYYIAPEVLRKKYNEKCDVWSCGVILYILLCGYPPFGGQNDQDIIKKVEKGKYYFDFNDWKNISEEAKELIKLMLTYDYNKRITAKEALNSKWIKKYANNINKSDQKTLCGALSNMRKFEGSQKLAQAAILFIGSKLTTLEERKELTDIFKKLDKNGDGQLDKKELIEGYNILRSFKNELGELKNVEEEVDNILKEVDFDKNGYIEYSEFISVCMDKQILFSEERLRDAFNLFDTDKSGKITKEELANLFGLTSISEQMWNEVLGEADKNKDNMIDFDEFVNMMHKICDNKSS

[2] = target: Plasmodium falciparum protein kinase 6 (PK6, PF3D7_1337100) (UniProt Q8IDW1); experiment: PfPK6 kinase inhibitors, biochemical, TCAMS library (AID 1159586); details: recombinant PfPK6, Kinase-Glo ATP depletion luminescence
Chain of Plasmodium falciparum protein kinase 6 (PK6, PF3D7_1337100) (Q8IDW1 1-305): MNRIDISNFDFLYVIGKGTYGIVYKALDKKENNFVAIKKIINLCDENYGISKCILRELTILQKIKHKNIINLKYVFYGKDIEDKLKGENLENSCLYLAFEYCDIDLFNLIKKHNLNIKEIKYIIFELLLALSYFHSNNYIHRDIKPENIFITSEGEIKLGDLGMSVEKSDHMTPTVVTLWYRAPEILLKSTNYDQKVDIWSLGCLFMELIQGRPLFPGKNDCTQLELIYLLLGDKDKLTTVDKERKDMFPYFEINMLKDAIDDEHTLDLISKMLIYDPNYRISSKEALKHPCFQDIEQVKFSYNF

[3] = target: Protein kinase 7 (PK7), Plasmodium falciparum 3D7 (PF3D7_0213400) (UniProt Q7YTF7); experiment: inhibition of Plasmodium PK7 catalytic activity – biochemical, TCAMS antimalarial set, Kinase-Glo luminescence (AID 1159587); details: recombinant PfPK7, Kinase-Glo ATP depletion luminescence
Chain of Protein kinase 7 (PK7), Plasmodium falciparum 3D7 (PF3D7_0213400) (Q7YTF7 1-343): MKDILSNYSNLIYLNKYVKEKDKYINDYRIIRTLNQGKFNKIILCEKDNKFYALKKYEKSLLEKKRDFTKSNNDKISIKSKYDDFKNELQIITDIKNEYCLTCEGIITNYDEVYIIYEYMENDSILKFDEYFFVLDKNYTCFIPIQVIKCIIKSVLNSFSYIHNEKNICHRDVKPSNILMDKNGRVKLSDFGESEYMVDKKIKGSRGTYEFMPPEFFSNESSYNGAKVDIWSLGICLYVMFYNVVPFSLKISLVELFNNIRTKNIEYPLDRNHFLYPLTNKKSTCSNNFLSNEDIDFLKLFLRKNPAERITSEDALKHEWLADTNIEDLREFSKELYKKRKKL

[4] = target: Calcium-dependent protein kinase 4 (Plasmodium falciparum (isolate 3D7)) (UniProt Q8IBS5); experiment: PfCDPK4 kinase inhibitors, biochemical, TCAMS library (AID 1159588; cut-off not given, nearly all actives have IC50 up to about 0.91 µM); details: recombinant PfCDPK4, Kinase-Glo ATP depletion luminescence
Chain of Calcium-dependent protein kinase 4 (Plasmodium falciparum (isolate 3D7)) (Q8IBS5 whole entry, looked up): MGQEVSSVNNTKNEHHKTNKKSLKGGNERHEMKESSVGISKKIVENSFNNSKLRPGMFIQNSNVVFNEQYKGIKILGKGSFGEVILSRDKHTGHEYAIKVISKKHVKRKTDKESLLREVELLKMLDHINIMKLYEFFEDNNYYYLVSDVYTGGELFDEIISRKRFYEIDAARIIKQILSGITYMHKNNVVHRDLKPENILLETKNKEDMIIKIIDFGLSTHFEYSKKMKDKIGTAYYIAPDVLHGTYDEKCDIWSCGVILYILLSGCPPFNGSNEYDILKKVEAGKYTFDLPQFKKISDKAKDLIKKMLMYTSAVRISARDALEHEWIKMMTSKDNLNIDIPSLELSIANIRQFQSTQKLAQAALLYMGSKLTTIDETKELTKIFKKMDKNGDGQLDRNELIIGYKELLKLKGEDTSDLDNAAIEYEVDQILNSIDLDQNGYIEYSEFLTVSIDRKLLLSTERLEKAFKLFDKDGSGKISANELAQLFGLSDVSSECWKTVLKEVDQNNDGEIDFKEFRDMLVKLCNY

[5] = antimalarial activity against Dd2 strain (AID 2302;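 active = growth inhibition above 50% at the single 2 µM test dose, taken to imply half-maximal potency below 2 µM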;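 also: 0% = DMSO untreated growth and 100% = chloroquine plus artemisinin killed control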); details: P. falciparum Dd2 in RBCs, LDH growth readout, 72 h; at 2 µM; stronger effect = higher value
[6] = human hepatoma cell viability loss – ATP luminescence, cytotoxicity control for P. falciparum antimalarial project, primary screen (AID 2303;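 active = inhibition above 50%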;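 also: 0% = DMSO wells and 100% = digitonin-killed cells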); details: HepG2 viability, 24-48 h, at 10 µM, stronger effect = higher value
[7] = target: L-lactate dehydrogenase (Plasmodium falciparum (isolate CDC / Honduras)) (UniProt Q27743); experiment: PfLDH activity inhibition – cell lysate, 3D7 strain, counter-screen for P. falciparum growth inhibition project (AID 2304);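 also: 0% = vehicle and 100% = reference inhibitor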; details: P. falciparum 3D7 crude extract, LDH APAD/NBT absorbance; at 2 µM; stronger effect = higher value
Chain of L-lactate dehydrogenase (Plasmodium falciparum (isolate CDC / Honduras)) (Q27743 whole entry, looked up): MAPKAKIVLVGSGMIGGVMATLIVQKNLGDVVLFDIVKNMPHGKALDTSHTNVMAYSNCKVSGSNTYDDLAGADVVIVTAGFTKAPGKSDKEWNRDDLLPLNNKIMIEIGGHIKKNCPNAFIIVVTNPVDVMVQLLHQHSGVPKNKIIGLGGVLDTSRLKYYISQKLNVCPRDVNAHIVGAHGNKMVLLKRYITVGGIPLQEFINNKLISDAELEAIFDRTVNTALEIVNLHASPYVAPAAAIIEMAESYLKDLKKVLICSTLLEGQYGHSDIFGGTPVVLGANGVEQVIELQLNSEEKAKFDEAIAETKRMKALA

[8] = inhibition of 3D7 malaria parasite growth – strain 3D7 (AID 2306);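 also: 0% = DMSO wells and 100% = chloroquine plus artemisinin control wells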; details: P. falciparum 3D7 erythrocytic growth, LDH absorbance, 72 h; at 2 µM; stronger effect = higher value
[9] = P. berghei load reduction in hepatocytes – cell-based, HepG2, luciferase luminescence, HepG2 viability, primary screen (AID 624349; in the data active = parasite load remaining mostly below about 12%, no sharp cut-off; inactive = mostly above about 10%;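 also: 100% = mean of DMSO negative control wells on the same plate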); details: P. berghei liver stage in HepG2, luciferase luminescence, concentration not given here; parasite load remaining: stronger effect = lower value; viability: measured here: HepG2 viability without parasites
[10] = viability loss in pontine glioma line – cell-based, SU-DIPG-XVII, MIPE5.0, CellTiter-Glo, qHTS, dose response (AID 1347060; cut-off not given, nearly all actives have AC50 up to about 26 µM); details: CellTiter-Glo ATP luminescence
[11] = viability loss in pontine glioma line – cell-based, JHH-DIPG-1, MIPE4.0, CellTiter-Glo, qHTS, dose response (AID 1347062; cut-off not given, nearly all actives have AC50 up to about 27 µM); details: JHH-DIPG-1 viability, CellTiter-Glo ATP luminescence
[12] = viability loss in pontine glioma line – cell-based, SU-DIPG-IV, MIPE4.0, CellTiter-Glo, qHTS, dose response (AID 1347063; cut-off not given, nearly all actives have AC50 up to about 30 µM;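 also: compound exposure lasted 48 hours before the viability readout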); details: CellTiter-Glo ATP luminescence
[13] = viability loss in pontine glioma line – cell-based, SU-DIPG-XIII, MIPE5.0, CellTiter-Glo, qHTS, dose response (AID 1347064; cut-off not given, nearly all actives have AC50 up to about 23 µM); details: CellTiter-Glo ATP luminescence
[14] = viability loss in pontine glioma line – cell-based, SU-DIPG-XXV, MIPE5.0, CellTiter-Glo, qHTS, dose response (AID 1347065; cut-off not given, nearly all actives have AC50 up to about 26 µM;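 also: cells exposed to compound for 48 hours before ATP readout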); details: CellTiter-Glo ATP luminescence
[15] = growth inhibition of DIPG cells – cell-based, MIPE4.0 library, CellTiter-Glo luminescence, qHTS (AID 1347066; cut-off not given, nearly all actives have AC50 up to about 30 µM;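 also: cells exposed to compound for 48 hours before readout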); details: SU-DIPG-VI viability, CellTiter-Glo ATP luminescence
[16] = JHH-DIPG-1 glioma cell viability, MIPE5.0 library, CellTiter-Glo luminescence, qHTS (AID 1347067; cut-off not given, nearly all actives have AC50 up to about 26 µM;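 also: cells exposed to compound for 48 hours before readout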); details: JHH-DIPG-1 glioma viability, CellTiter-Glo ATP luminescence
[17] = growth inhibition of DIPG cells – cell-based, MIPE5.0 library, qHTS (AID 1347068; cut-off not given, nearly all actives have IC50 up to about 30 µM); details: SU-DIPG-XXV viability
[18] = viability loss with induced miR-34 in A549 – imaging, A549 dox-inducible miR-34, nuclei and caspase counts, primary screen (AID 1347080;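 active = compounds whose cell count with miR-34 switched on is under 0.7 times the count with it off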); details: A549 miR-34 inducible, Hoechst nuclei count, 48 h
[19] = MELAS cybrid and Rieske KO viability enhancers – cell-based, MELAS cybrids, Rieske KO mouse fibroblasts, CellTiter-Glo, primary screen (AID 1508586;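 active = mean z-score across replicates of 1.96 or higher in either the MELAS or the Rieske mutant cell line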;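 also: z relative to plate mean and SD of compound and empty wells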); details: low glucose
[20] = target: NAD(+) hydrolase SARM1 (Homo sapiens) (UniProt Q6SZW1); experiment: blocking NAD cleavage by SARM1 SAM-TIR – cell lysate, NAD-Glo luminescence (AID 1508614;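 active = compound whose remaining NAD level is above about 45 nM, limit read from the data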;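 also: higher remaining NAD means stronger inhibition of SARM1 NADase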); details: SAM-TIR HEK293T lysate NADase, at 1 µM, stronger effect = higher value
Chain of NAD(+) hydrolase SARM1 (Homo sapiens) (Q6SZW1 whole entry, looked up, the tested form may be a part): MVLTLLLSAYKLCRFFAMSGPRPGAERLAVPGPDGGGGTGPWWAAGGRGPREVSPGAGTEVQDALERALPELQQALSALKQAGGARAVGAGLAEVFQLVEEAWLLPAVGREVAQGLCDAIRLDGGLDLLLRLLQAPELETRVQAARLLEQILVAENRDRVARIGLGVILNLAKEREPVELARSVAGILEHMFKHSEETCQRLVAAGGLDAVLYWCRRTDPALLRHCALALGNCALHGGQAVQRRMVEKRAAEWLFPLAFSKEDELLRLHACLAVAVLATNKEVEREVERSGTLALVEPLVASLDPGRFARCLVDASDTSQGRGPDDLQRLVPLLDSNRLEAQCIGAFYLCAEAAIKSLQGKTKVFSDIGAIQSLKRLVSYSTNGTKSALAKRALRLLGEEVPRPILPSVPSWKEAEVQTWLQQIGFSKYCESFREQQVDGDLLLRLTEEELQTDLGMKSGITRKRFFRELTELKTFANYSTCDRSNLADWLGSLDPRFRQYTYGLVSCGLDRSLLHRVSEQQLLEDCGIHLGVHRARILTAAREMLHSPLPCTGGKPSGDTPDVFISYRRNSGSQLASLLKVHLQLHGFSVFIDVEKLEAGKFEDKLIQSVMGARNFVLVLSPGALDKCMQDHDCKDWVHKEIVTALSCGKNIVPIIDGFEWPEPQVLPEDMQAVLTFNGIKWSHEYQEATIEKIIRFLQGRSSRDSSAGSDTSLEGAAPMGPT

[21] = target: Mitogen-activated protein kinase 7 (Homo sapiens) (UniProt Q13164); experiment: Gal4-ERK5 driven luciferase induction – cell-based, HTS, primary screen (AID 1508626;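 active = luciferase signal above three times the same-plate solvent-only control wells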;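 also: luciferase driven by Gal4-ERK5 fusion binding five Gal4 sites before minimal TATA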); details: HeLa Gal4-ERK5 transactivation, 18 h, at 5 µM, stronger effect = higher value
Chain of Mitogen-activated protein kinase 7 (Homo sapiens) (Q13164 whole entry, looked up, the tested form may be a part): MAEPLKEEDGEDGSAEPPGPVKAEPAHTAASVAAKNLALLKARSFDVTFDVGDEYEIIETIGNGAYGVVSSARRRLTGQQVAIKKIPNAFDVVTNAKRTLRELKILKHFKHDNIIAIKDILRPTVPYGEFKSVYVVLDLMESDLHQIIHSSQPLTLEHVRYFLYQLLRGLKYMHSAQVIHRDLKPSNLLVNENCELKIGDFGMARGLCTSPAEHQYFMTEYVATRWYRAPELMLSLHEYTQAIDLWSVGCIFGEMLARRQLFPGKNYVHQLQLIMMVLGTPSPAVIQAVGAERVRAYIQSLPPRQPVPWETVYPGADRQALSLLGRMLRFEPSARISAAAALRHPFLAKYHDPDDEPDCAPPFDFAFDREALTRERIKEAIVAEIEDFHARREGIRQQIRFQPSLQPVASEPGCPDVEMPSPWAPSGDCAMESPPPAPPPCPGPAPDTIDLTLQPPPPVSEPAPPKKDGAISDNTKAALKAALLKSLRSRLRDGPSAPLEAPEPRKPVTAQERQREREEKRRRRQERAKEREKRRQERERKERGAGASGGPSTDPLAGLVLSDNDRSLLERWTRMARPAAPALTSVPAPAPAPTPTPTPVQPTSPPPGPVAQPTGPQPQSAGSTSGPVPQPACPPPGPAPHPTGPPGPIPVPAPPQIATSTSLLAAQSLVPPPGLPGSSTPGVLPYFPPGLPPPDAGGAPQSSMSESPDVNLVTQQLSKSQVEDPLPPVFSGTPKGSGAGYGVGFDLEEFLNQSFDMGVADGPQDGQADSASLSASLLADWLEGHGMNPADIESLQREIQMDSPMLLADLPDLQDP

[22] = galactose survival enhancers in mitochondrial complex I cybrids – cell-based, galactose medium, ATP luminescence, primary screen (AID 1645843;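 active = z-score of at least 1.8 in each of two replicates, scored against plate mean and spread of sample wells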;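 also: positive z means more ATP and so rescue of galactose-driven cybrid death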); details: complex I mutant cybrid cells, 72 h, stronger effect = higher value

With `COc1ccc(Nc2nc(N/N=C/c3cc(Br)c(O)cc3O)nc(Nc3ccc([N+](=O)[O-])cc3)n2)cc1` the outcome [1] was “inactive”, the outcome [2] was “inactive” and the outcome [3] was “inactive”. For the same molecule, the outcome [4] was “inactive”.

With `CC[C@H](C)[C@H](NC(=O)[C@@H](CC1CCCCC1)[C@H](CC)N(O)C=O)C(=O)Nc1ccccn1` the outcome [1] was “inactive”, the outcome [2] was “inactive” and the outcome [3] was “inactive”. For the same molecule, the outcome [4] was “inactive”.

With `O/N=C1\CCc2cc(-c3cc(-c4ccc(OC5CCNCC5)cc4)oc3-c3ccncc3)ccc21` the outcome [1] was “inactive”, the outcome [2] was “inactive” and the outcome [3] was “inactive”. The outcome [4] was “inactive”.

With `CCN(CC)CCCN=c1ccn(O)c2cc3ccccc3cc12` the outcome [1] was “inactive”, the outcome [2] was “inactive” and the outcome [3] was “inactive”. For the same molecule, the outcome [4] was “inactive”.

In the case of `c1cc2nc(CCCCCc3nc4ccc(C5=N[C@H]6CCCC[C@H]6N5)cc4[nH]3)[nH]c2cc1C1=N[C@H]2CCCC[C@H]2N1`, the outcome [1] is reported as “inactive”, the outcome [2] is reported as “inactive” and the outcome [3] is reported as “inactive”. For the same molecule, the outcome [4] was “inactive”.

With `CN(C)c1cc(N/N=C/c2cc(Cl)ccc2O)nc(N(C)C)n1` the outcome [1] was “inactive”, the outcome [2] was “inactive” and the outcome [3] was “inactive”. For the same molecule, the outcome [4] was “inactive”.

For `CN(C)C(=S)N/N=C/c1cccc(O)c1O`, the outcome [1] was “inactive”, the outcome [2] was “inactive” and the outcome [3] was “inactive”. The outcome [4] was “inactive”.

In the case of `CCC[C@@H]([C@H](CC(C)C)C(=O)N[C@@H](CCCN=C(N)NS(C)(=O)=O)C(=O)Nc1nccs1)N(O)C=O`, the outcome [1] is reported as “inactive”, the outcome [2] is reported as “inactive” and the outcome [3] is reported as “inactive”. The outcome [4] was “inactive”.

For `COc1cc(/C=C(\C2=NC(=O)CS2)c2nc3cccnc3n2C)ccc1O`, the outcome [1] was “inactive”, the outcome [2] was “inactive” and the outcome [3] was “inactive”. For the same molecule, the outcome [4] was “inactive”.

For `O=C(O)CCSSc1cccc[n+]1[O-]`, the outcome [1] was “inactive”, the outcome [2] was “inactive” and the outcome [3] was “inactive”. For the same molecule, the outcome [4] was “inactive”.

With `O=C(Cc1ccc[n+]([O-])c1)Nc1ccc(-c2cccc(-c3nc4ccc(C(F)(F)F)cc4[nH]3)c2)cc1` the outcome [1] was “inactive”, the outcome [2] was “inactive” and the outcome [3] was “inactive”. The outcome [4] was “inactive”.

For `COc1ccc2nc(C)cc(N/N=C/c3cc(C)ccc3O)c2c1`, the outcome [1] was “inactive”, the outcome [2] was “inactive” and the outcome [3] was “inactive”. The outcome [4] was “inactive”.

For `Cc1cccc2[nH]c(-c3cccc(-c4ccc(NC(=O)Cc5ccc[n+]([O-])c5)cc4)c3)nc12`, the outcome [1] was “inactive”, the outcome [2] was “inactive” and the outcome [3] was “inactive”. The outcome [4] was “inactive”.

For `CCOc1cc(/C=N/Nc2nc(C)cc(-n3nc(C)cc3C)n2)ccc1O`, the outcome [1] was “inactive”, the outcome [2] was “inactive” and the outcome [3] was “inactive”. For the same molecule, the outcome [4] was “inactive”.

In the case of `CCC[C@@H]([C@H](CC1CCCCC1)C(=O)N[C@H](C(=O)Nc1ccccn1)[C@H](C)CC)N(O)C=O`, the outcome [1] is reported as “inactive”, the outcome [2] is reported as “inactive” and the outcome [3] is reported as “inactive”. For the same molecule, the outcome [4] was “inactive”.

With `NC(N)=N/N=C/c1c[nH]c2ccc(-c3ccccc3)cc12` the outcome [1] was “inactive”, the outcome [2] was “inactive” and the outcome [3] was “inactive”. The outcome [4] was “inactive”.

For `CN(C)C[C@H](O)[C@H](c1ccccc1)c1ccc(Cl)cc1`, the outcome [1] was “inactive”, the outcome [2] was “inactive” and the outcome [3] was “inactive”. For the same molecule, the outcome [4] was “inactive”.

With `COc1cc(-c2nc(-c3ccc4c(c3)CC/C4=N\O)c(-c3ccncc3)[nH]2)ccc1OCCN1CCCCC1` the outcome [1] was “inactive”, the outcome [2] was “inactive” and the outcome [3] was “inactive”. The outcome [4] was “inactive”.

In the case of `N=C(N)c1ccc(/C=C/c2ccc(C(=N)N)cc2O)cc1`, the outcome [1] is reported as “inactive”, the outcome [2] is reported as “inactive” and the outcome [3] is reported as “inactive”. The outcome [4] was “inactive”.

With `CCC[C@@H]([C@H](CC1CCCCC1)C(=O)N[C@H](C(=O)Nc1nccc(N)n1)C(C)(C)C)N(O)C=O` the outcome [1] was “inactive”, the outcome [2] was “inactive” and the outcome [3] was “inactive”. For the same molecule, the outcome [4] was “inactive”.

With `Nc1ccc(-c2nc3cc(C4=N[C@@H]5CCCC[C@@H]5N4)ccc3o2)cc1[N+](=O)[O-]` the outcome [1] was “inactive”, the outcome [2] was “inactive” and the outcome [3] was “inactive”. The outcome [4] was “inactive”.

In the case of `O=C(CSc1cccc[n+]1[O-])c1ccc(Cc2ncc(C(F)(F)F)cc2Cl)s1`, the outcome [1] is reported as “inactive”, the outcome [2] is reported as “inactive” and the outcome [3] is reported as “inactive”. The outcome [4] was “inactive”.

For `O=C(Cc1ccc[n+]([O-])c1)Nc1cccc(-c2cccc(-c3nc4ccc(C(F)(F)F)cc4[nH]3)c2)c1`, the outcome [1] was “inactive”, the outcome [2] was “inactive” and the outcome [3] was “inactive”. The outcome [4] was “inactive”.

For `COc1cc(-c2nc(-c3ccc4c(c3)CC/C4=N\O)c(-c3ccncc3)[nH]2)ccc1OCCN1CCN(C)CC1`, the outcome [1] was “inactive”, the outcome [2] was “inactive” and the outcome [3] was “inactive”. The outcome [4] was “inactive”.

With `Cn1nc(-c2ccc(CN[C@@H]3CCc4ccc(O)cc43)cc2)c2cnc(NCCCN3CCCC3)nc21` the growth inhibition [5] was 61% (active), the inhibition [6] was 8% (inactive) and the inhibition [7] was 2% (inactive). For the same molecule, the growth inhibition [8] was 101% (active), the outcome [1] was “inactive” and the outcome [2] was “inactive”. For the same molecule, the outcome [3] was “inactive” and the outcome [4] was “inactive”.

With `CCc1cn(CC(=O)N(CCOc2ccc(-c3ccc(C(F)(F)F)cc3)cc2)CCN(CC)CC)c(SCc2ccc(F)cc2)nc1=O` the growth inhibition [5] was 29% (inactive), the inhibition [6] was 46% (inactive) and the inhibition [7] was -3% (inactive). The growth inhibition [8] was 95% (active), the outcome [1] was “inactive” and the outcome [2] was “inactive”. The outcome [3] was “inactive” and the outcome [4] was “inactive”.

With `C[C@H](Cc1ccc(C[C@@H](C)NCC(O)c2cc(Cl)c(N)c(Cl)c2)cc1)NCC(O)c1cc(Cl)c(N)c(Cl)c1` (some centres not stated) the growth inhibition [5] was 50% (active), the inhibition [6] was 26% (inactive) and the inhibition [7] was -3% (inactive). The growth inhibition [8] was 98% (active), the outcome [1] was “inactive” and the outcome [2] was “inactive”. For the same molecule, the outcome [3] was “inactive” and the outcome [4] was “inactive”.

In the case of `C=C[C@H]1CN2CC[C@H]1C[C@H]2[C@H](O)c1ccnc2ccc(OC)cc12`, the growth inhibition [5] is reported as 99% (active) and 22% (inactive) and 79% (active), the inhibition [6] is reported as 13% (inactive) and -12% (inactive) and -6% (inactive) and the inhibition [7] is reported as -4% (inactive) and -7% (inactive). The growth inhibition [8] was 100% (active) and 97% (active) and 99% (active), the parasite load remaining [9] was 49.1% (inactive) and the viability [9] was 193%. The outcome [1] was “inactive”, the outcome [2] was “inactive” and the outcome [3] was “inactive”. For the same molecule, the outcome [4] was “inactive”, the outcome [10] was “inactive” and the outcome [11] was “inactive”. The outcome [12] was “inactive”, the outcome [13] was “inactive” and the outcome [14] was “inactive”. For the same molecule, the outcome [15] was “inactive”, the outcome [16] was “inactive” and the outcome [17] was “inactive”. The fold change ([18]; stronger effect = lower value, cell number ratio, induced over uninduced) was 0.942 (inactive), the fold change ([18]; measured here: relative caspase fold change +Dox/-Dox) was 0.791 and the cell count ([18]; measured here: total cells with miR-34 induction, stronger effect = lower value) was 9260. For the same molecule, the cell count ([18]; measured here: total cells without miR-34 induction) was 9830, the z-score ([19]; MELAS cybrid survival, CellTiter-Glo 48 h, stronger effect = higher value) was -0.0548 (inactive) and the z-score ([19]; Rieske KO mouse fibroblast survival, CellTiter-Glo 72 h) was 1.17. For the same molecule, the remaining NAD [20] was 10 nM (inactive), the luciferase signal [21] was 140 AU (inactive) and the z-score [22] was -0.735 (inactive).
